Data: PubChem BioAssay (NCATS)
Inconclusive results are not listed. Active and inactive are the calls of the source. Unless noted, calls come from the whole dose curve; as a rule, active = well fitted curve in the direction sought with a large enough effect; inconclusive = small, poorly fitted or top-dose-only effect, or another doubt; inactive = no such curve, though single readings can be large; an effect the other way counts as inactive or inconclusive.

Columns and labels:
[1] = target: Catechol O-methyltransferase (Homo sapiens) (UniProt P21964); test: Confirmatory Screen for Target Class Profiling of Small Molecule Inhibitors of Methyltransferases (AID 1745852; calls by dose curve; note: potency is the fitted concentration of half-maximal effect; for activity change, negative = inhibition: % is set by controls: 0 for no effect and ±100 for the full control effect); conditions: MTase-Glo luminescence, SAH detection, recombinant enzyme; measured here: COMT max response; stronger effect = lower value
[2] = target: Guanidinoacetate N-methyltransferase (Homo sapiens) (UniProt Q14353); test: as above; conditions: MTase-Glo luminescence, SAH detection, recombinant enzyme; activity change, negative = inhibition: at 57.3 µM (top of the series) unless noted
[3] = target: Nicotinamide N-methyltransferase (Homo sapiens) (UniProt P40261); test: as above; conditions: MTase-Glo luminescence, SAH detection, recombinant enzyme; measured here: NNMT max response; stronger effect = lower value
[4] = target: Phenylethanolamine N-methyltransferase (Homo sapiens) (UniProt P11086); test: as above; conditions: MTase-Glo luminescence, SAH detection, recombinant enzyme; measured here: PNMT max response; stronger effect = lower value
[5] = NCATS anti-infectives library activity on HEK293 viability as a counter-qHTS vs the C. elegans viability qHTS (AID 1745854); conditions: HEK293 viability counter-screen; series mostly up to 41.8 µM; note: % is set by controls: 0 for no effect and ±100 for the full control effect
Procedure, shortened: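 CellTiter-Glo luminescence, read on a CCD imager, scored viability of HEK293 cells after 24 hr compound exposure at 37C. Library tested in several concentrations, 1:5 steps, up to 41.7 uM; digitonin served as control.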

[6] = target: Glutathione peroxidase 1 (Homo sapiens) (UniProt P07203); test: Primary qHTS Assay for Inhibitors of Recombinant Selenoprotein Glutathione Peroxidase 1 (GPX1) (AID 1845191); conditions: recombinant GPX1, GR-coupled NADPH fluorescence, 15 min; series mostly up to 48.8 µM; note: nearly all actives have a fitted effect of over 65% in size; note: potency is the fitted concentration of half-maximal effect
Procedure, shortened: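 GPX1 10 nM, GR 100 nM, GSH 1 mM, NADPH 0.5 mM, CHP 0.5 mM (final). 30-min cpd preincubation, RT. Ex340/Em450 read t=0, t=15 min.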

[7] = target: Phospholipid hydroperoxide glutathione peroxidase GPX4 (Homo sapiens) (UniProt P36969); test: Primary qHTS Assay for Inhibitors of Recombinant Selenoprotein Glutathione Peroxidase 4 (GPX4) (AID 1845192); conditions: recombinant GPX4, GR-coupled NADPH fluorescence, 15 min; series mostly up to 50 µM; note: nearly all actives have a fitted effect of over 65% in size; for activity change, negative = inhibition: % is set by controls: 0 for no effect and ±100 for the full control effect
Procedure, shortened: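 qHTS, GR-coupled: GPX4 200 nM + cpd 30 min RT → GSH 1 mM, NADPH 0.5 mM, GR 100 nM → CHP 0.5 mM start; fluor 340/450 at t0 and t15 min; no-enzyme wells as control.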

[8] = target: Luciferin 4-monooxygenase (Photinus pyralis) (UniProt P08659); test: Primary firefly luciferase (FLuc) qHTS assay for identification of artifact compounds. (AID 1845220); conditions: purified firefly luciferase, luminescence, 5 min; series mostly up to 54.1 µM; note: nearly all actives have a fitted effect of over 60% in size
Procedure, shortened: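 In this counter-screen for luciferase artifacts, test compounds met substrate (10 uM each luciferin and ATP) before 10 nM enzyme started the reaction. Light output was measured 5 min later.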

[9] = target: Rap guanine nucleotide exchange factor 3 (Homo sapiens) (UniProt O95398); test: Confirmatory qHTS for agonist of cAMP-regulated guanine nucleotide exchange factor 3 (EPAC1) (AID 1645881); conditions: EPAC1 Rap1B BODIPY-GDP exchange fluorescence; series mostly up to 154 µM;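 note: EPAC1 catalysed release of BODIPY-GDP from Rap1B seen as fluorescence loss; 100% = effect of cAMP agonist control; nearly all actives have a fitted effect of over 75% in size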
[10] = target: Rap guanine nucleotide exchange factor 4 (Homo sapiens) (UniProt Q8WZA2); test: Confirmatory qHTS for agonist of cAMP-regulated guanine nucleotide exchange factor 4 (EPAC2) (AID 1645884); conditions: EPAC2 GEF activity, Rap1B-BODIPY-GDP fluorescence; series mostly up to 154 µM;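 note: nucleotide exchange releases bodipy-GDP from Rap1 and this lowers its fluorescence; % is set by controls: 0 for no effect and ±100 for the full control effect; nearly all actives have a fitted effect of over 65% in size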
[11] = target: Metallo-beta-lactamase type 2 (Klebsiella pneumoniae) (UniProt C7C422); test: qHTS to identify inhibitors of the New Delhi Metallo-beta-lactamase (NDM): assay validation screen against the NCATS LOPAC Collection (AID 1794843); conditions: NDM-1 enzyme, nitrocefin hydrolysis, absorbance 485 nm; series mostly up to 38.4 µM; note: potency is the fitted concentration of half-maximal effect;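 for activity change, negative = inhibition: nitrocefin turnover by NDM-1 measured as 485 nm absorbance at plateau; % is set by controls: 0 for no effect and ±100 for the full control effect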
Procedure, shortened: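 NDM-1 at 2 nM final in 50 mM HEPES pH 7.0, 1 uM ZnSO4, 0.01% Tween20, preincubated with LOPAC compounds pinned in DMSO; 50 uM nitrocefin (stock) added. Hydrolysis read as absorbance at 485 nm in the plateau phase.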

Phospholipid hydroperoxide glutathione peroxidase GPX4 (Homo sapiens), sequence (P36969 whole entry, looked up): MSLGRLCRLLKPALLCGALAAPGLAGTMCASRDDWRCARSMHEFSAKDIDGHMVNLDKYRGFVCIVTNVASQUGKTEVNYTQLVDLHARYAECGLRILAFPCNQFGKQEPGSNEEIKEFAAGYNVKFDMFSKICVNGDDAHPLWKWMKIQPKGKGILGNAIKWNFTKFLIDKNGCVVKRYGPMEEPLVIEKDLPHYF
Glutathione peroxidase 1 (Homo sapiens), sequence (P07203 whole entry, looked up): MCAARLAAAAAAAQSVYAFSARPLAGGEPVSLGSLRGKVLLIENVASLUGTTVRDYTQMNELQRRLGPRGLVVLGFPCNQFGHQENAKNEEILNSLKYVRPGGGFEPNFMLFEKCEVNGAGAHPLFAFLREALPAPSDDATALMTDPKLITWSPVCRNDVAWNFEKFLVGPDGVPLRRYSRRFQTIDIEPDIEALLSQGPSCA
Catechol O-methyltransferase (Homo sapiens), sequence (P21964 whole entry, looked up): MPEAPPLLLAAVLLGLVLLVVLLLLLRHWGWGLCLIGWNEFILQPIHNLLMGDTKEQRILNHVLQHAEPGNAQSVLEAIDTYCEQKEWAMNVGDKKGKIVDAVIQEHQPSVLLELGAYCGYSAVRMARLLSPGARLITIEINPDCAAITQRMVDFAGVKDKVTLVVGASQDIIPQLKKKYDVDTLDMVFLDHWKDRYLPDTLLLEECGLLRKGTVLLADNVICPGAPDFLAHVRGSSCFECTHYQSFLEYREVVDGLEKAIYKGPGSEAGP
Phenylethanolamine N-methyltransferase (Homo sapiens), sequence (P11086 whole entry, looked up): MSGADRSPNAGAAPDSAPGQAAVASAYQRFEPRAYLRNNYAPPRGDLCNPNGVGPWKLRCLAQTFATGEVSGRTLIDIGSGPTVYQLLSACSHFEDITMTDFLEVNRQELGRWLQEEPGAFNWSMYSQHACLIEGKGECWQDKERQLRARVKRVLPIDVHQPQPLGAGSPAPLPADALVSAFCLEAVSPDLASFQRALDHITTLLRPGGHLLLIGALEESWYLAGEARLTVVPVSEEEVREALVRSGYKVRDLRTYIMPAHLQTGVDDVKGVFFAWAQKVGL
Nicotinamide N-methyltransferase (Homo sapiens), sequence (P40261 whole entry, looked up): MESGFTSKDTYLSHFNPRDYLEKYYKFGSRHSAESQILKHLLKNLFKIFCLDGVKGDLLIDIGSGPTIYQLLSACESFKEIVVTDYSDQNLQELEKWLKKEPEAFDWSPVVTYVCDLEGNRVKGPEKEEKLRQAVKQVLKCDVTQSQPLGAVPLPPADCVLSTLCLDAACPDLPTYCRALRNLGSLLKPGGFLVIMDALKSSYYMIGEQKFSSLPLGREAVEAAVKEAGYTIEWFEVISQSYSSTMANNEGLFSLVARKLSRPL
Metallo-beta-lactamase type 2 (Klebsiella pneumoniae), sequence (C7C422 whole entry, looked up): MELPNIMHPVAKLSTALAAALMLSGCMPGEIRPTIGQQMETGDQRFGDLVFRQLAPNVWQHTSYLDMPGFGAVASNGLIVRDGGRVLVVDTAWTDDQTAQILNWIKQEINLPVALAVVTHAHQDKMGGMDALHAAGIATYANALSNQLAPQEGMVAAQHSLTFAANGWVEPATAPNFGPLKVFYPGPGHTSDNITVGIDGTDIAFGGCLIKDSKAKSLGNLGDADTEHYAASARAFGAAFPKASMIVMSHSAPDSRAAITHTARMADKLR
Rap guanine nucleotide exchange factor 3 (Homo sapiens), sequence (O95398 whole entry, looked up): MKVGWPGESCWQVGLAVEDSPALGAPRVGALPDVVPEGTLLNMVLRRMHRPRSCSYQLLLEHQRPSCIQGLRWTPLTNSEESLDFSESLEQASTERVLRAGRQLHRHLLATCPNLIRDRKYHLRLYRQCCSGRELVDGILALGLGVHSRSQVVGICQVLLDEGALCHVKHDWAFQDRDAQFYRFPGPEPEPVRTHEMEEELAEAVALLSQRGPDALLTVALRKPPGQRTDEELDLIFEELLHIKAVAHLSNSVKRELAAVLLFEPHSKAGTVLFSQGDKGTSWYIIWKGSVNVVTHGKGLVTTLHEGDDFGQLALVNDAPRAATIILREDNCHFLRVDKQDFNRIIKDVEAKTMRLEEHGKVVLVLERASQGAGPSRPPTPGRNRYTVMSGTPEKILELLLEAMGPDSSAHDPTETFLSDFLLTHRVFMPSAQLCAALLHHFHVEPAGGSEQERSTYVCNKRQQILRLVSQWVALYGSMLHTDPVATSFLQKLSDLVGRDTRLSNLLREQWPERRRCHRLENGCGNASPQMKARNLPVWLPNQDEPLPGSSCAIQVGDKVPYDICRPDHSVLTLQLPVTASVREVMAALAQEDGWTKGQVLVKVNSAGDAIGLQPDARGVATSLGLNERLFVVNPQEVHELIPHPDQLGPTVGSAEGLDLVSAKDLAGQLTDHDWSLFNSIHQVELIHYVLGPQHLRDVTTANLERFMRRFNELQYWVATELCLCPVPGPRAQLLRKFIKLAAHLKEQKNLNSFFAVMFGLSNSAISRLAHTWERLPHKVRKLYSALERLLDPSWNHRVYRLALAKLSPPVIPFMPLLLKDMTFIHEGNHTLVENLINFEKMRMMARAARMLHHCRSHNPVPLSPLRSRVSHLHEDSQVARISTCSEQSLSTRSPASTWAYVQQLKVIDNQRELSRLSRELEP
Rap guanine nucleotide exchange factor 4 (Homo sapiens), sequence (Q8WZA2 whole entry, looked up): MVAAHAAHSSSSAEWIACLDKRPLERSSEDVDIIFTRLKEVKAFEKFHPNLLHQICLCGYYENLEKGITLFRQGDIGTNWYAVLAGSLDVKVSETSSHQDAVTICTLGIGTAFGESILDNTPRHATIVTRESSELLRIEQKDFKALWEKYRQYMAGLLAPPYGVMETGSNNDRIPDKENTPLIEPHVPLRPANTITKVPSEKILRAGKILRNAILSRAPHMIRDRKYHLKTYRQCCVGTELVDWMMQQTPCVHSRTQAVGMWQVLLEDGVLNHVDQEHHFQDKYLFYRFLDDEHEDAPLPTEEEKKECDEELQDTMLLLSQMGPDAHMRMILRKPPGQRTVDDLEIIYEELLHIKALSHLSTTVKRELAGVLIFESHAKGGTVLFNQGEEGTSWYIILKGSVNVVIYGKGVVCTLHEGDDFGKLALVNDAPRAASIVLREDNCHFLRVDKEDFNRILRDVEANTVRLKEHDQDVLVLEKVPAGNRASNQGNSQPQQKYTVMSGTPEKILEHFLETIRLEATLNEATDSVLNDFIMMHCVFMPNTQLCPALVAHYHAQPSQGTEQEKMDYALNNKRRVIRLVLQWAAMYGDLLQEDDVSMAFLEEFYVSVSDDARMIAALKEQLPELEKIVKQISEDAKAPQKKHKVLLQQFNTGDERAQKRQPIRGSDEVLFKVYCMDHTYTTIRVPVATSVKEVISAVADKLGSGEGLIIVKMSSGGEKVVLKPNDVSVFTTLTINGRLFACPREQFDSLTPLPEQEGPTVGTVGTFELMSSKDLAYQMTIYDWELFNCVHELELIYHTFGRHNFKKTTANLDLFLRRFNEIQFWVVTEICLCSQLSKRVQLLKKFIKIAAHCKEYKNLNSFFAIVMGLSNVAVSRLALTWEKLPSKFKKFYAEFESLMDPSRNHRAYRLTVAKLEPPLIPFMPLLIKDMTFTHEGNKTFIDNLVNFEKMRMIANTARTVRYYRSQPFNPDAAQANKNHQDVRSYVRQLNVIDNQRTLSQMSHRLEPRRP

**Q.** Which activity [1] does the source give for `COc1cc(C(=O)O[C@H]2[C@@H]3C=CO[C@@H](O[C@@H]4O[C@H](CO)[C@@H](O)[C@H](O)[C@H]4O)[C@@H]3[C@@]3(CO)O[C@@H]23)ccc1O` here?
**A.** Its activity is -83.5%.

**Q.** What about the activity change, negative = inhibition [2] of the same compound?
**A.** Its activity change, negative = inhibition is -1.53% [at 29.8 µM].

**Q.** What about the activity [3] of the same compound?
**A.** Its activity is -4.95%.

**Q.** And the activity [4]?
**A.** Its activity is -3.91%.

**Q.** And the outcome [5]?
**A.** Its outcome is “inactive”.

**Q.** And the Potency [6]?
**A.** The Potency was “inactive”.

**Q.** And the Potency [7]?
**A.** Its Potency is “inactive”.

**Q.** And the Potency [8]?
**A.** Its Potency is “inactive”.

**Q.** Which Potency [9] does the source give for `O=[N+]([O-])c1cc(O)c(O)c([N+](=O)[O-])c1` here?
**A.** The Potency was “inactive”.

**Q.** What about the Potency [10] of the same compound?
**A.** Its Potency is “inactive”.

**Q.** And the Potency [11]?
**A.** Its Potency is “inactive”.

**Q.** And the Potency [6]?
**A.** The Potency was “inactive”.

**Q.** And the Potency [7]?
**A.** Its Potency is “inactive”.

**Q.** Which activity [1] does the source give for `CCCN1CCc2cc(O)cc3c2[C@H]1Cc1ccc(O)c(O)c1-3` here?
**A.** Its activity is 2.74%.

**Q.** And the activity change, negative = inhibition [2]?
**A.** Its activity change, negative = inhibition is -2.35%.

**Q.** And the activity [3]?
**A.** Its activity is -21.6%.

**Q.** What about the activity [4] of the same compound?
**A.** The activity was 0.0057%.

**Q.** And the Potency [11]?
**A.** The Potency was “inactive”.

**Q.** And the Potency [6]?
**A.** Its Potency is “inactive”.

**Q.** What does the source list for `c1ccc2cc(CC3=NCCN3)ccc2c1`?
**A.** activity [1]: 5%; activity change, negative = inhibition [2]: 3.5%; activity [3]: 0.294%; activity [4]: 4.14%; Potency [11]: inactive; Potency [6]: inactive; Potency [7]: inactive

**Q.** For `NCCc1ccc(S(=O)(=O)F)cc1`, which outcome [5] is on record?
**A.** Its outcome is “inactive”.

**Q.** And the Potency [11]?
**A.** The Potency was “inactive”.

**Q.** What about the Potency [6] of the same compound?
**A.** Its Potency is “inactive”.

**Q.** And the Potency [7]?
**A.** The Potency was “inactive”.

**Q.** Which activity [1] does the source give for `CC(N)c1cccc(Cl)c1Cl` (stereo not given) here?
**A.** The activity was 3.38%.

**Q.** And the activity change, negative = inhibition [2]?
**A.** Its activity change, negative = inhibition is 5.58%.

**Q.** What about the activity [3] of the same compound?
**A.** Its activity is -1.94%.

**Q.** And the activity [4]?
**A.** Its activity is -98.4%.

**Q.** What about the Potency [11] of the same compound?
**A.** The Potency was “inactive”.

**Q.** And the Potency [6]?
**A.** Its Potency is “inactive”.

**Q.** What about the Potency [7] of the same compound?
**A.** Its Potency is “inactive”.

**Q.** What does the source list for `CN1CCc2cc(O)cc3c2[C@H]1Cc1ccc(O)c(O)c1-3`?
**A.** activity [1]: -101%; activity change, negative = inhibition [2]: -1.59%; activity [3]: -4.5%; activity [4]: -1.47%; Potency [11]: inactive; Potency [6]: inactive; Potency [7]: inactive

**Q.** Which activity [1] does the source give for `CCCN(CCC)CCc1ccc(O)c(O)c1` here?
**A.** The activity was 153%.

**Q.** What about the activity change, negative = inhibition [2] of the same compound?
**A.** Its activity change, negative = inhibition is 6.88%.

**Q.** What about the activity [3] of the same compound?
**A.** Its activity is -2.74%.

**Q.** And the activity [4]?
**A.** Its activity is -0.0665%.

**Q.** And the Potency [11]?
**A.** The Potency was “inactive”.

**Q.** What about the Potency [6] of the same compound?
**A.** Its Potency is “inactive”.

**Q.** What about the Potency [7] of the same compound?
**A.** Its Potency is “inactive”.

**Q.** For `CN(N=O)c1ccc(O)c(O)c1`, which activity [1] is on record?
**A.** Its activity is -69.3%.

**Q.** What about the Potency [2] of the same compound?
**A.** The Potency was 27.3 µM (active).

**Q.** And the activity [3]?
**A.** The activity was -14.9%.

**Q.** What about the activity [4] of the same compound?
**A.** The activity was -27.8%.

**Q.** What about the Potency [11] of the same compound?
**A.** The Potency was 12.6 µM (active).

**Q.** What about the Potency [6] of the same compound?
**A.** The Potency was “inactive”.

**Q.** What does the source list for `NC(=O)CI`?
**A.** activity [1]: -3.06%; activity change, negative = inhibition [2]: 0.112%; activity [3]: -21.3%; activity [4]: -8.06%; Potency [11]: inactive; Potency [6]: inactive; Potency [7]: inactive

**Q.** Which activity [1] does the source give for `N#C/C(=C/c1ccc(O)c(O)c1)C(N)=S` here?
**A.** The activity was 52.2%.

**Q.** And the activity change, negative = inhibition [2]?
**A.** Its activity change, negative = inhibition is -6.16%.

**Q.** What about the activity [3] of the same compound?
**A.** Its activity is -5.97%.

**Q.** And the activity [4]?
**A.** The activity was 1.47%.

**Q.** And the Potency [11]?
**A.** Its Potency is “inactive”.

**Q.** And the Potency [6]?
**A.** The Potency was 14.3 µM (active).

**Q.** What about the Potency [7] of the same compound?
**A.** The Potency was “inactive”.

**Q.** With `CCn1cnc2c(Nc3cccc(Cl)c3)nc(N[C@@H]3CCCC[C@@H]3N)nc21` as the compound, how does the activity [1] read?
**A.** The activity was 7.4%.

**Q.** What about the activity change, negative = inhibition [2] of the same compound?
**A.** Its activity change, negative = inhibition is 4.82%.

**Q.** What about the activity [3] of the same compound?
**A.** Its activity is -17.5%.

**Q.** And the activity [4]?
**A.** The activity was 1.09%.

**Q.** And the Potency [11]?
**A.** Its Potency is “inactive”.

**Q.** And the Potency [6]?
**A.** Its Potency is “inactive”.

**Q.** What about the Potency [7] of the same compound?
**A.** Its Potency is “inactive”.

**Q.** With `CN1CC[C@@]2(C)c3cc(O)ccc3N(C)C12` (stereo not given in full) as the compound, how does the activity [1] read?
**A.** The activity was -27.2%.

**Q.** What about the Potency [2] of the same compound?
**A.** Its Potency is 24.3 µM (active).

**Q.** What about the activity [3] of the same compound?
**A.** The activity was -23.6%.

**Q.** And the activity [4]?
**A.** The activity was -16.3%.

**Q.** What about the Potency [11] of the same compound?
**A.** The Potency was “inactive”.

**Q.** What about the Potency [6] of the same compound?
**A.** The Potency was “inactive”.

**Q.** What about the Potency [7] of the same compound?
**A.** Its Potency is “inactive”.
